Only some compounds are listed: those with a hit (about 19% of all), similar ones and a draw of the others.
HT1080-NT tox: kills 2HG-producing HT-1080-NT fibrosarcoma cells; AID 686970; HT-1080-NT fibrosarcoma viability, CellTiter-Glo ATP luminescence, 48 h; Potency, µM (series often up to 46.1 µM), for the others: top-dose activity, negative = less viability, hits mostly cytotoxic; actives 1.6% (n = 360,000);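 also: NT is the 2HG producing partner of a matched IDH1 knockdown line; 0% = DMSO-treated cells and -100% = media-only wells without cells; nearly all actives have a fitted effect of over 55% in size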
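HT-1080-NT fibrosarcoma cells (2HG-overproducing), 750 cells/well in RPMI with 5% FBS, dosed after 2 h and incubated 48 h at 37C. CellTiter-Glo luminescence normalized to DMSO and no-cell wells; concentration-response curves fitted and classed.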
DT40 TDP1 CPT: DT40-hTDP1 cell growth loss with CPT; chicken DT40 Tdp1-/-;hTDP1 cells + 20 nM CPT, ATP luminescence, 48 h; Potency, µM (doses to about 46.2 µM), for the others: at the top dose activity change, negative = growth inhibition, hits mostly inhibitors; actives 12% (n = 420,000); AID 686979; also: nearly all actives have a fitted effect of over 55% in size
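Cell growth measured by CellTiter-Glo luminescence after a minimum 48 h, 37 C compound exposure with 20 nM CPT in Tdp1-knockout DT40 cells stably expressing hTDP1, seeded 400/well; qHTS titration format.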
TDP1 cell noCPT: qHTS for Inhibitors of human tyrosyl-DNA phosphodiesterase 1 (TDP1): qHTS in cells in absence of CPT. DT40 Tdp1-/- hTDP1 cells, no CPT, ATP luminescence, 48 h. Potency, µM (highest dose often 46.2 µM), for the others: at the highest dose activity change, negative = growth inhibition, actives largely listed as inhibitors. actives 15% (n = 420,000). AID 686978, 2013; also: nearly all actives have a fitted effect of over 55% in size
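Growth of hTDP1-complemented DT40 Tdp1-knockout cells is measured by ATP luminescence after at least 48 hr compound exposure at 37 °C, with DMSO substituting for the 20 nM CPT used in the parallel screen.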
KB-V1 cytotox: kills drug-selected multidrug resistant KB-V1 cells; KB-V1 MDR cells viability, CellTiter-Glo, 72 h; actives 3.4% (n = 400,000); AID 1347076; Potency, µM (titrated, usually from 46.1 µM), usual class: cytotoxic; also: nearly all actives have a fitted effect of over 60% in size
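Readout: CellTiter-Glo luminescence, 10 min after addition. Cells: KB-V1 MDR subline, 72 h at 37 degrees C with compound. Analysis: corrected, normalized data fitted to concentration-effect curves.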
KB-3-1 tox: KB-3-1 parental cell cytotoxicity; Potency, µM (top dose mostly 46.1 µM), hits mostly cytotoxic; KB-3-1 viability, CellTiter-Glo ATP luminescence, 72 h; actives 1.4% (n = 400,000); also: nearly all actives have a fitted effect of over 60% in size
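72 h, 37 °C compound treatment of KB-3-1 parental cells; CellTiter-Glo added, 10 min, luminescence read. Data corrected against DMSO-only plates and normalized before curve fitting.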
HT1080 IDH1KD tx: kills HT-1080 cells with IDH1 knockdown | actives 2% (n = 360,000) | HT-1080 IDH1 knockdown viability, ATP luminescence, 48 h | Potency, µM (doses to about 46.1 µM), for inactives: at the top dose activity, negative = toxicity, hits mostly cytotoxic | AID 686971;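 also: 0% = DMSO wells and -100% = cell-free medium wells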
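After a 2 h attachment period, IDH1KD HT-1080 cells took pin-transferred compound for 48 h at 37 °C; ATP-based luminescence after 10 min room-temperature reagent incubation reported viability.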
An asterisk follows results filed as active; i = inactive; ? = inconclusive; . = no result given; [ ] = remark or other dose. Calls follow the shape of the dose curve; as a rule, active = well fitted curve in the direction sought with a large enough effect; inconclusive = small, poorly fitted or top-dose-only effect, or another doubt; inactive = no such curve, though single readings can be large; an effect the other way counts as inactive or inconclusive. Unless noted, % is scaled to controls: 0 for no effect and ±100 for the full control effect; potency is read from the fitted curve at half-maximal effect.

SMILES	HT1080-NT tox	DT40 TDP1 CPT	TDP1 cell noCPT	KB-V1 cytotox	KB-3-1 tox	HT1080 IDH1KD tx
CCOC(=O)C1(Cc2cccc(Cl)c2)CCCN(C(=O)c2ccco2)C1 (centres undefined)	0.2%	?	?	i	i	-3.0%
Cc1ccc(C(=O)NC(=S)Nc2ccc(S(=O)(=O)N3CCN(C)CC3)cc2)cc1	-11.1%	16.4µM*	20.6µM*	23.1µM*	i	-0.2%
CCc1cc[n+](/C(C(=S)Nc2cccc(C)c2)=C(/[O-])c2ccc(C)c([N+](=O)[O-])c2)cc1	-2.1%	16.4µM*	11.6µM*	i	i	3.7%
CCOC(=O)N1CCN(C(=O)c2cc(-c3ccncc3)nc3ccccc23)CC1	?	5.8µM*	5.8µM*	?	?	?
CC(/C=C/c1ccccc1)=N\NC(=O)c1ccc2c(c1)OCCO2	-13.6%	?	?	i	?	-26.4%
CC(C)(C)CN1C(N)=NC[C@H]1Cc1ccc(O)cc1	11.9%	?	?	i	i	11.0%
O=C(Cc1ccc([N+](=O)[O-])cc1)N/N=C/c1cccs1	5.3%	-8.5%	14.3%	i	i	8.8%
Cc1ccc(-c2cc(=O)[nH]c3ccccc23)cc1	-25.6%	9.2µM*	7.31µM*	i	i	-25.0%
COc1cc(C(=O)NNC(=S)NC(=O)c2ccc(Cl)cc2)cc(OC)c1OC	-5.7%	?	23.1µM*	?	?	?
CC(C)(C)C(=O)OCC(=O)[C@H]1CC[C@H]2[C@@H]3CCC4=CC(=O)CC[C@]4(C)[C@H]3CC[C@]12C	.	5.7%	1.2%	.	.	.
Cc1cnc(C(=O)OCC(=O)Nc2cc(Cl)ccc2C#N)cn1	-1.8%	5.9%	-10.2%	i	?	13.6%
Fc1ccc(CCNc2ncnc3[nH]ncc23)cc1	0.8%	?	16.4µM*	4.11µM*	11.6µM*	-10.2%
CCCCCC(C)NC(=S)NC(=O)c1cc(S(=O)(=O)N2CCOCC2)ccc1C (centres undefined)	-13.2%	?	?	?	i	-21.2%
Cc1ccc(-n2c(SCc3ccc([N+](=O)[O-])cc3)nc3ccccc3c2=O)cc1	4.3%	?	?	i	i	-3.6%
CCCCN(C)C(=O)C1CCC(CNS(=O)(=O)c2ccc3c(c2)CC(C)N3C(=O)C2CC2)CC1 (centres undefined)	?	10.3µM*	23.1µM*	?	?	?
COc1cc(NC(=O)CSc2cc(C)c3cc(C)cc(C)c3n2)c(C(=O)O)cc1OC	5.4%	-1.3%	0.9%	i	i	8.1%
COc1ccc([C@H]2CC(=O)C[C@@H](CCn3cc(C)nn3)O2)cc1	13.7%	1.3%	-14.1%	i	i	14.6%
CC1=C(C(=O)Nc2cccnc2)C(c2ccc(F)cc2)n2nc(SCc3ccccc3)nc2N1 (centres undefined)	.	-3.5%	-13.1%	?	i	.
CC(Oc1ccccc1)C(=O)Nc1nnc(S(=O)(=O)Nc2ccccc2)s1 (centres undefined)	-2.2%	-22.7%	-10.4%	i	i	-7.2%
Cc1cccc(/C=C2\Sc3ccc(C(=O)N4CCC(C)CC4)cc3N(C)C2=O)c1	?	?	?	i	?	?
Cc1cccc(C)c1NC(=O)C1(C)CN(S(C)(=O)=O)CC(=O)N1CCc1ccc(O)cc1 (centres undefined)	20.2%	27.3%	8.6%	i	i	4.5%
Cc1c(Cl)ccc2sc(N3CCN(C(=O)c4ccco4)CC3)nc12	.	14.6µM*	11.6µM*	?	i	.
CN(C)C(=S)NC(=O)C12CC3(C)CC(C)(CC(C)(C3)C1)C2	14.0%	-11.7%	1.3µM*	i	i	-0.6%
Cc1ccc(NC(=O)NCC2CCN(Cc3cccc(Cl)c3)CC2)cc1Cl	11.6µM*	?	16.4µM*	?	?	-13.5%
COc1cccc(Nc2nn3c(=O)c4ccccc4nc3s2)c1	.	.	.	i	i	.
SMILES	HT1080-NT tox	DT40 TDP1 CPT	TDP1 cell noCPT	KB-V1 cytotox	KB-3-1 tox	HT1080 IDH1KD tx
O=C1CC(c2ccccc2)CC(O)=C1C=NCc1ccccc1 (centres undefined)	0.2%	-22.0%	-18.1%	i	i	-7.6%
O=C(NCc1ccncc1)c1ccc(-c2ccc(F)c(F)c2)c2ccoc12	?	4.11µM*	6.51µM*	?	i	?
COc1cccc(NC(=O)CCc2nc(-c3cccs3)no2)c1	7.31µM*	-4.0%	15.5%	i	i	?
COc1ccc(OC)c(S(=O)(=O)N2CCN(Cc3nc4ccc(C)cc4o3)CC2)c1	.	?	-11.5%	i	i	.
CCn1c(SCC(=O)NC2CCCCC2)nc2c(c1=O)SCC2	-6.2%	-8.3%	-10.9%	i	i	-3.3%
O=C(C[n+]1ccccc1Br)c1ccc2c(c1)CCCC2	.	?	20µM*	i	?	.
COc1ccc(C(=O)NC(=S)N2CCCCC2)cc1	0.562µM*	?	?	i	i	0.794µM*
CC1(C(=O)NS(=O)(=O)c2ccc(Cl)cc2)CCN1C(=O)Cc1ccc(Cl)cc1Cl (centres undefined)	3.8%	-0.7%	-3.6%	i	i	0.6%
Cc1ccc(NC(=O)C2CCCN(S(=O)(=O)c3ccc4[nH]c(=O)ccc4c3)C2)c(C)c1 (centres undefined)	1.7%	?	?	i	i	-0.2%
C[C@H]1CCCCO[C@H](CN(C)C(=O)Nc2ccc(F)cc2)[C@@H](C)CN([C@@H](C)CO)C(=O)c2cc(NC(=O)Nc3ccc4c(c3)OCO4)ccc2O1	16.6%	20.6µM*	?	i	i	-18.9%
COC(=O)c1ccc(C2Nc3c(C)cc(C)cc3C3C=CCC32)cc1 (centres undefined)	.	?	?	?	i	.
CCC1(C)NC(c2ccc3c(c2)OCO3)=CC(c2ccccc2O)N1 (centres undefined)	.	?	11.2µM*	i	?	.
CC1CCN(C(=O)CSc2nnc(Cc3cccn3C)n2CCc2ccccc2)CC1	0.8%	16.4µM*	?	i	i	-0.5%
CCOC(=O)C1(C)CCCN(C(=O)c2ccc(-c3ccccc3)cc2)C1 (centres undefined)	0.7%	?	16.4µM*	i	i	-3.0%
O=c1[nH]ccc2c(O)cccc12	?	?	20.6µM*	i	i	?
CC(C)C[C@@H](CSc1ccc(Br)cc1)N1CCN(CC(C)C)CCC1=O	-0.3%	23.1µM*	16.4µM*	i	i	-3.3%

Screens as filed in PubChem BioAssay.
